# In the library only some 6% were active in any assay of this set; here they are far more common.
# D1 antagonist = human D1 dopamine receptor antagonism. P21728. HEK293 TREx D1 cells, calcium flux, dopamine EC80; active compounds read low. activity change, negative = inhibition, % at 10 µM. hit rate 3.2% among 360,000. AID 504652; in the data active means activity change below about -30%; further: on the % scale 0 is the no-effect control and ±100 the full control effect
#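 Using tetracycline-induced force-coupled D1 Hek293 cells and a calcium dye, signals were followed for 180 s after compound, then for 180 s after EC80 dopamine, to detect inhibitors.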
# D1 agonist = activates the human D1 dopamine receptor; HEK293 T-REx D1 cells, calcium flux, agonist mode; hit rate 1% among 360,000; activation, % at 2 µM; P21728; AID 504660; in the data active means activation above about 30%; further: 0% is about no effect
#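 Agonism was scored from calcium flux recorded over 180 s (1 read/s) after pintool compound addition, following a 10-cycle baseline. Cells were inducible force-coupled HEK293 TREx D1, plated overnight at 30 C and loaded with no-wash calcium dye.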
# D1 PAM = human D1 dopamine receptor positive modulation; hit rate 0.036% among 360,000; HEK293 TREx D1 cells, calcium flux, dopamine EC20 potentiation; potentiation, % at 10 µM; AID 504651; P21728; in the data active means potentiation above about 30%; further: 0% is about no effect
# DRD3 agonist = activates the human D3 dopamine receptor; P35462; D3R DiscoveRx beta-arrestin cells, luminescence, 90 min; max activation, %; hit rate 0.58% among 410,000; AID 652048; in the data active means max activation above about 30%; further: 0% is about no effect
# Target sequence (P35462 whole entry, looked up): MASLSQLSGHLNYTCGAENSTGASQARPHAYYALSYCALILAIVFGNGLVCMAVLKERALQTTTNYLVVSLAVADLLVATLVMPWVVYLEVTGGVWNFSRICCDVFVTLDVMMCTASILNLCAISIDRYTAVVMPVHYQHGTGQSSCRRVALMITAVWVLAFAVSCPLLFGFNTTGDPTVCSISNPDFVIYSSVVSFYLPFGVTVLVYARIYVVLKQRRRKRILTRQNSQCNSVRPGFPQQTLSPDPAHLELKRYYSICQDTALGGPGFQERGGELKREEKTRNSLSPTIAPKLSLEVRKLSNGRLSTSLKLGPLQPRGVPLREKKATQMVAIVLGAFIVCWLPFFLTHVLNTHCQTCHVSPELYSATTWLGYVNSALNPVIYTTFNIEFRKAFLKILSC
#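 Agonist-mode cell screen: cells plated at 1500/well and incubated overnight at 37 °C, then exposed to library compounds for 90 min at 37 °C. Detection reagent was added for 30–60 min at room temperature, and luminescence was read.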
# DRD3 antagonist = blocks the human D3 dopamine receptor; P35462; D3R cells, DiscoveRx beta-arrestin luminescence, antagonist mode; active compounds read low; max response, negative = inhibition, %; hit rate 2.5% among 360,000; in the data active means max response below about -50%; further: on the % scale 0 is the no-effect control and ±100 the full control effect
#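 Cells plated overnight at 1500 cells/well, then exposed to library compounds with dopamine controls for 90 minutes at 37 degrees C. DiscoveRx reagent added for 30–60 minutes at room temperature; luminescence read, quantitative HTS format.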
# An asterisk follows results filed as active; ? = inconclusive; . = not tested or not shown; ! = a repeat was not active.
SMILES,D1 antagonist,D1 agonist,D1 PAM,DRD3 agonist,DRD3 antagonist
O=C(NCc1ccccc1)C1=C[C@H](c2coc3ccccc3c2=O)C[C@H](OCc2ccc(CO)cc2)O1,5.7,4.0,1.4,-7.5,-7.0
CCc1ccc(-c2cn3nc(CC)sc3n2)cc1,-5.1,4.5,0.2,-11.1,.
CCCCNc1nc2c(S(=O)(=O)c3ccc(Cl)cc3)nnn2c2ccsc12,-51.3*,-0.4,-8.1,5.3,.
CC(=O)Nc1ccc(S(=O)(=O)Nc2nc3ccccc3nc2Nc2ccc3ccccc3c2)cc1,-2.2,4.6,-2.9,-2.6,4.4
COc1ccc(OCC(O)CN2CCc3ccccc3C2)cc1 (centres undefined),18.4,3.8,2.9,-16.2,-106.6*
NC(=O)COc1ccc(-c2noc(COc3ccc(Cl)cc3)n2)cc1,24.3,0.0,-0.1,-11.1,.
COc1ccccc1C(=O)NNC(=S)NC(=O)c1cccs1,4.5,1.2,-0.7,.,.
O=S(=O)(c1ccc(NC(=S)N/N=C/c2ccc(Oc3ccccc3)cc2)cc1)N1CCOCC1,-10.9,0.6,-2.9,-4.5,?
Cc1nn(-c2ccccc2)c(C)c1/C=N/n1c(-c2ccncc2)n[nH]c1=S,35.2,-0.2,1.2,-7.9,-52.3*
O=C(COC(=O)CCc1nc2ccccc2s1)Nc1ccc(S(=O)(=O)N2CCOCC2)cc1,-3.3,3.6,0.8,-0.4,5.7
O=C(CCC1CCCN(C(=O)c2ccc3c(c2)OCO3)C1)NCc1ccc(F)c(F)c1 (centres undefined),-30.0*,0.7,-3.6,-1.6,-9.3
COc1cc(OC)c(OC)cc1CN1CCCC(C(=O)c2sccc2C)C1 (centres undefined),-37.8*,8.8,-10.7,-38.0,-93.0*
Cc1ccc(N(CC(=O)NCCc2ccc(Cl)cc2)S(=O)(=O)c2c(C)noc2C)cc1,-33.5*!,8.3,4.0,-4.8,-19.4
O=C(NNC(=O)c1ccc(Cl)cc1Cl)Nc1ccccc1,-37.8*,0.5,-14.7,2.1,-15.6
CCCCCc1nn2cc(-c3ccccc3)nc2s1,-8.9,0.3,-0.6,37.2*,.
CC(=O)NC1CC2CCC(C1)N2Cc1ccc(C)cc1 (centres undefined),3.1,0.7,-8.0,-8.6,-3.8
COc1ccc(S(=O)(=O)N(CC(=O)NCCSCc2ccccc2)c2ccc(C)cc2)cc1,-15.7,31.8*,1.9,3.2,.
CC(C)CN(C(=O)COC(=O)c1cccnc1Cl)c1c(N)n(Cc2ccccc2)c(=O)[nH]c1=O,-34.9*,2.1,-8.7,2.3,36.0
CCCCNc1nc2sc3c(c2c(=O)n1-c1cccc(Cl)c1)CCN(C)C3,-38.7*,3.1,-5.2,-8.7,-8.9
COc1ccc(Cl)cc1N(CC(=O)N1CCN(Cc2ccccc2)CC1)S(C)(=O)=O,-18.4,0.9,6.0,-8.5,-56.6*
CCOc1cccc(C(=O)Nc2cccc(-c3nnc(-c4ccc(C)cc4)o3)c2)c1,20.5,-2.7,0.1,5.6,-25.3
COc1ccc(NC(=O)CSc2nc(-c3cc(OC)c(OC)c(OC)c3)[nH]c2-c2ccc(F)cc2)cc1,-21.1,0.2,-5.7,-24.0,.
COc1ccc(-c2nc3ccccc3c(=O)n2O)cc1,-2.7,2.6,-5.5,-9.8,?
COC(=O)c1ccc(NC(=O)C2CCCN(S(C)(=O)=O)C2)cc1 (centres undefined),-32.8*,1.8,-2.5,1.6,-28.6
Cc1cc(NC2CCCCC2)nc2ccccc12,-33.1*,22.7,-6.0,3.6,-66.6*
SMILES,D1 antagonist,D1 agonist,D1 PAM,DRD3 agonist,DRD3 antagonist
COc1cccc(-n2c(SCC(=O)Nc3cc(C)ccc3C)nc3c(oc4ccccc43)c2=O)c1,14.1,3.6,-6.2,1.7,.
Cc1ccc(S(=O)(=O)N/N=C/c2ccc3nccnc3c2)cc1,5.9,1.9,8.4,51.8*,?
CC(C)C[C@H]1C(=O)N2CCC[C@H]2[C@]2(O)O[C@](NC(=O)C3C=C4c5cccc6[nH]c(Br)c(c56)C[C@H]4N(C)C3)(C(C)C)C(=O)N12 (some centres undefined),.,.,.,20.9,-55.1*
O=c1cc(-c2ccccc2)n2c(SCc3ccccc3Cl)nnc2[nH]1,.,0.3,-1.1,4.1,.
COc1cc(OC)cc(-c2nnc(SCc3c(F)cccc3Cl)o2)c1,-33.0*,11.9,-9.7,21.0,24.8
COc1cc(OC)cc(C(=O)Nc2cccc(-c3cn4ccsc4n3)c2)c1,-6.5,1.1,-2.2,6.7,.

# From PubChem
